# Measurements reported in PubChem BioAssay (EPA / NIEHS).
# Calls of active or inactive are those of the source. How the source made its calls: active means hit-call score of the fitted dose curve at least 0.9, where 1 is the maximum; inactive means score below 0.9.
# Experiment: APR_HepG2_CellLoss_24hr: Apredica 24-hour HepG2 Assay for Cell Loss (AID 2282908);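 on AC50: fit in both directions so a hit may be cell loss or gain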
# Conditions: high-content imaging
# Protocol: APR_HepG2_24hr is a cell-based, multiplexed-readout assay that uses HepG2, a human liver cell line, with measurements taken at 24 hours after chemical dosing in a 384-well plate.APR_HepG2_CellLoss_24hr is one of 10 assay component(s) measured or calculated from the APR_HepG2_24hr assay. It is designed to make measurements of cell number, a form of viability reporter, as detected with fluorescence intensity signals by HCS Fluorescent Imaging technology.Data from the assay component APR_HepG2_CellLoss_24hr was analyzed into 1 assay endpoint. This assay endpoint, APR_HepG2_CellLoss_24hr, was analyzed with bidirectional fitting relative to DMSO as the negative control and baseline of activity. Using a type of viability reporter, measures of all nuclear dna for gain or loss-of-signal activity can be used to understand the viability at the cellular-level. Furthermore, this assay endpoint can be referred to as a secondary readout, because this assay has produced multiple assay endpoints where this one serves a viability function. To generalize the intended target to other relatable targets, this assay endpoint is annotated to the cell cycle intended target family, where the subfamily is proliferation.
# Cells were treated with dimethyl sulfoxide (DMSO) as a solvent control at a final concentration of 0.5% v/v or with compounds in DMSO with a resulting final DMSO concentration of 0.5% v/v. Compound treatment was done at concentrations of 0.39, 0.78, 1.56, 3.12, 6.24, 12.5, 25, 50, 100, and 200 uM in duplicate on each plate. Cells were treated with compounds for 1, 24, or 72 hr. Carbonyl […] m-chloro-phenylhydrazone (CCCP) and taxol were used as positive controls for mitochondrial function and cytoskeletal stability, respectively; DMSO served as the negative control for this experiment. Cells were fixed by the direct addition of 50 uL formaldehyde in Hank's Balanced Salt Solution (HBSS) to a final concentration of 3.7%. After incubation in the fixation medium for 30 min at room temperature (293-298 K), cells were rinsed twice with HBSS and treated with cell permeabilization buffer (16 uL of 0.5% Triton X-100) for 10 min at room temperature (293-298 K) before labeling. For mitochondrial membrane potential and mitochondrial measurements, pre-fixed cells were incubated with 50 uL of MitoTracker Red CMXRos (Invitrogen) at a concentration of 250 nM for 30 min before fixation. In the remaining cases, post-fixed cells were labeled by incubation with a multiplexed mixture of primary antibodies in HBSS for 60 min at room temperature (293-298 K) to detect immunoreactivity of c-Jun (1:500), phospho-histone H3 (1:100), phospho-histone H2A.x (1:200), p53 (1:400), alpha-tubulin (1:200) and Hoechst 33342 (2 ug/mL). Cells were labeled for multiplexed imaging on two separate plates: a) Hoechst 33342, MitoTracker Red, phospho-histone H3, and alpha-tubulin, and b) Hoechst 33342, phospho-histone H2A.x, and c-Jun. A final rinse with HBSS (50 uL) was performed before analysis. The primary and secondary antibodies for the proteins were phospho-histone H3 (rabbit anti-phospho-histone H3 and FITC-donkey anti-rabbit IgG), phospho-histone H2A.x (mouse anti-phospho-histone H2A.x and FITC-donkey anti-mouse IgG), c-Jun (rabbit anti-phospho-c-Jun and Cy3-donkey anti-rabbit IgG), p53 (sheep anti-p53 and Cy5-donkey anti-sheep IgG), alpha-tubulin (mouse anti-alpha-tubulin and Cy5-donkey anti-mouse IgG). These antibodies are available as the CellCiphr HepG2 assay kit (Millipore).Digital images of each well were captured using a Cellomics ArrayScan VTI (Thermo Scientific Cellomics) (0.8 NA objective, 0.63x optical coupler, and XF-93 filter set) at 20x magnification. The images were acquired using the autofocus feature of the ArrayScan instrument, which entails the following steps. First, the camera focuses on channel 1 (Hoechst 33342), where nuclei are identified. Second, a Z offset of 1 um is used for capturing mitochondria (MitoTracker Red). […]
SMILES,AC50,outcome
CN(C)C(=S)S,0.183 µM (active),–
CCCCCCCCCCCCc1cccc(S(=O)(=O)O)c1,–,inactive
O=C(O)C1(c2ccc3c(c2)OC[C@H](Cc2ccc(-c4ccccc4)cc2)[C@H]3O)CCCC1,–,inactive
CC(C)O.CC(C)O.OCCN(CCO)CCO.OCCN(CCO)CCO.[Ti],–,inactive
Oc1c(Cl)cc(Cl)cc1Cl,–,inactive
Clc1cccc(Cl)c1Cl,–,inactive
COc1ccccc1N,–,inactive
Cc1cc(C)cc(C)c1,–,inactive
Oc1cc(Cl)c(Cl)cc1Cl,27.7 µM (active),–
CC(C)(C)c1ccccc1O,–,inactive
N#Cc1cccnc1,–,inactive
OCCN(CCO)CCO,–,inactive
Clc1cccc(Cl)c1,–,inactive
O=C(N[C@H]1CN2CCC1CC2)c1ccc2c(c1)OCCO2,–,inactive
